Measurements published in PubChem BioAssay (Tox21).
Records with an inconclusive call do not appear. Calls of active or inactive are those of the source. Unless noted, calls come from the whole dose curve.

Legend:
[1] = Nuclear factor erythroid 2-related factor 2/antioxidant responsive element (Nrf2/ARE) small molecule agonists: qHTS cell viability counter screen in human keratinocytes (AID 1919968; active = well fitted cell-killing curve with a large enough effect in the repeat runs; note: nearly all actives have a fitted effect of over 55% in size; note: potency is the fitted concentration of half-maximal effect)
Method in brief: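 Stably transfected HaCaT (KeratinoSens), 1,500/well. Test agents in DMSO were applied for 23 h, 37 C/5% CO2. CellTiter-Fluor was incubated 1 h before the fluorescence read.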

[2] = molecular target: Gonadotropin-releasing hormone receptor (Homo sapiens) (UniProt P30968); assay: Human gonadotropin-releasing hormone receptor (GnRHR) small molecule agonists, calcium flux assay in GnRHR-HEK293 cells (AID 1920063); note: nearly all actives have a fitted effect of over 35% in size
Method in brief: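 Stable human GnRHR HEK293 line. 18 h plating, then calcium dye for 1 h at 37 C. Agonist-mode compound addition from DMSO stocks; fluorescence monitored 3 min.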

[3] = G protein-coupled receptor (GPCR) small molecule agonists, calcium flux assay: HEK293 wild type cell line counter screen (AID 1920065)
Method in brief: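 Following 18 h incubation at 37 C/5% CO2, plates got calcium dye for 1 h; compounds, ATP or DMSO were then pinned in and fluorescence followed kinetically (480/540 nm).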

[4] = p53 small molecule agonists, cell-based qHTS assay with human liver microsomes (AID 1963577)
Method in brief: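 p53RE-bla reporter cells were pre-incubated 5 h at 37 C, then treated with compounds plus human liver microsomes (0.5 mg/mL final) and NADPH (0.5 mg/mL final) for 16 h at 37 C. Beta-lactamase activity was read by LiveBLAzer fluorescence after 2 h at room temperature.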

[5] = p53 small molecule agonists, cell-based qHTS assay with human liver microsomes: qHTS cell viability counter screen (AID 1963579); note: nearly all actives have a fitted effect of over 45% in size
Method in brief: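 p53RE-bla cells (4,000/well) were pre-incubated 5 h at 37 C, then given compounds in DMSO plus human liver microsomes (0.5 mg/mL final) and NADPH (0.5 mg/mL final) for 16 h at 37 C. Viability was read by CellTiter-Glo luminescence.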

[6] = p53 small molecule agonists, cell-based qHTS assay with rat liver microsomes: qHTS cell viability counter screen (AID 1963580); note: nearly all actives have a fitted effect of over 45% in size
Method in brief: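 Rat liver microsome (0.5 mg/mL final) and NADPH (0.5 mg/mL final) co-incubation with compounds for 16 h at 37 C on HCT-116 p53RE-bla cells; cytotoxicity taken from intracellular ATP luminescence.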

[7] = p53 small molecule agonists, cell-based qHTS assay (AID 1963582; active = well fitted activation curve with a large enough effect in the signal ratio in the repeat runs, not every such curve was filed as active; the % refers to the signal ratio)
Method in brief: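 Measured: fluorescence from cleaved LiveBLAzer substrate. System: p53RE-bla cells, 16 h compound treatment at 37 C, 2 h substrate step at room temperature.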

[8] = molecular target: 5-hydroxytryptamine receptor 2A (Homo sapiens) (UniProt P28223); assay: 5-hydroxytryptamine receptor 2A (HTR2A) small molecule antagonists, cell-based qHTS assay (AID 1963586); note: nearly all actives have a fitted effect of over 45% in size
Method in brief: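 CHO cells stably expressing human HTR2A were plated for 18 h at 37 C, then loaded with calcium dye for 1 h. Compounds were preincubated 5 min at room temperature before DOI (4 nM solution) was added. Kinetic fluorescence was read for 3 min.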

[9] = molecular target: 5-hydroxytryptamine receptor 2A (Homo sapiens) (UniProt P28223); assay: 5-hydroxytryptamine receptor 2A (HTR2A) small molecule agonists, cell-based qHTS assay (AID 1963587); note: nearly all actives have a fitted effect of over 30% in size
Method in brief: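 Kinetic calcium-flux fluorescence (2 min, 1 sec intervals) after compound addition in agonist mode. HTR2A-CHO cells were cultured 18 h, then dye-loaded 1 h at 37 C.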

[10] = molecular target: Muscarinic acetylcholine receptor M1 (Homo sapiens) (UniProt P11229); assay: Cholinergic receptor muscarinic 1 (CHRM1) small molecule antagonists, cell-based qHTS assay (AID 1963588); note: nearly all actives have a fitted effect of over 40% in size
Method in brief: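 Compounds were tested at 15 concentrations in three independent runs. Dye-loaded CHRM1-CHO cells were exposed 5 min at room temperature before stimulation by acetylcholine added at 50nM. Intracellular calcium was read kinetically on FDSS for 3 min.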

[11] = cAMP Responsive Elements (CRE) small molecule agonists, cell-based qHTS assay (AID 1963590)
Method in brief: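 Test agents in DMSO were incubated 3 h at 37 C/5% CO2 with CRE-bla HEK 293T cells seeded 18 h earlier; LiveBLAzer B/G FRET substrate was added and read after 2 h at room temperature.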

[12] = molecular target: Beta-2 adrenergic receptor (Homo sapiens) (UniProt P07550); assay: Adrenergic beta2 receptor (ADRB2) small molecule antagonists, cell-based qHTS assay (AID 1963592); note: series mostly up to about 92 µM; nearly all actives have a fitted effect of over 50% in size
Method in brief: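 Assay format: CHO-ADRB2 cells, 18-20hr seeding at 37C/5% CO2, then compound plus 1nM isoproterenol agonist mix for 0.5hr RT. Homogeneous time-resolved fluorescence cAMP detection after 1hr, expressed as 665/615 nm ratio.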

[13] = molecular target: D(2) dopamine receptor (Homo sapiens) (UniProt P14416); assay: Dopamine D2 receptor (DRD2) small molecule agonists, cell-based qHTS assay (AID 1963594); note: nearly all actives have a fitted effect of over 35% in size
Method in brief: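 cAMP accumulation in DRD2-HEK293 cells measured by HTRF after 1 h detection; compounds added 10 min before NKH477 (200nM […]) forskolin-analogue stimulation, 30 min at room temperature, with Ro20-1724 present at 0.1 mM final.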

[14] = molecular target: D(2) dopamine receptor (Homo sapiens) (UniProt P14416); assay: Dopamine D2 receptor (DRD2) small molecule antagonists, cell-based qHTS assay (AID 1963595; active = well fitted inhibition curve with a large enough effect in the signal ratio in the repeat runs, with a control signal flat; the % refers to the signal ratio)
Method in brief: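 Readout: HTRF cAMP, cAMP-d2 competing with cellular cAMP for anti-cAMP cryptate, read after 1 h. Cells: DRD2-HEK293. Conditions: 0.1 mM Ro20-1724, 12 nM quinpirole, 200 nM NKH477, 30 min RT.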

[15] = p53 small molecule agonists, cell-based qHTS assay: qHTS cell viability counter screen (AID 1963581); note: nearly all actives have a fitted effect of over 45% in size
Method in brief: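 qHTS counter screen: 16 h compound exposure at 37 C of p53RE-bla HCT-116 cells (4,000 per well, seeded 5 h prior), cell viability by ATP luminescence.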

[16] = molecular target: Muscarinic acetylcholine receptor M1 (Homo sapiens) (UniProt P11229); assay: Cholinergic receptor muscarinic 1 (CHRM1) small molecule agonists, cell-based qHTS assay (AID 1963589); note: nearly all actives have a fitted effect of over 35% in size
Method in brief: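 Kinetic fluorescence (1 s intervals) of calcium-sensitive dye in human M1 CHO cells after compound addition; cells pre-incubated 18 h at 37 C/5% CO2 and dye-loaded 1 h.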

[17] = cAMP Responsive Elements (CRE) small molecule antagonists, cell-based qHTS assay (AID 1963591; active = well fitted inhibition curve with a large enough effect in the signal ratio in the repeat runs, not every such curve was filed as active; the % refers to the signal ratio)
Method in brief: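 Reporter line CRE-bla HEK 293T in dialyzed-FBS DMEM; cells preincubated 18 h, treated 3 h with compound plus NKH477 (0.25 uM final); LiveBLAzer FRET, 2 h RT.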

[18] = p53 small molecule agonists, cell-based qHTS assay with rat liver microsomes (AID 1963578)
Method in brief: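 p53RE-bla cells were exposed to compounds together with rat liver microsomes (0.5 mg/mL final) and NADPH (0.5 mg/mL final) for 16 h at 37 C, then read by LiveBLAzer beta-lactamase fluorescence after 2 h at room temperature.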

[19] = molecular target: Beta-2 adrenergic receptor (Homo sapiens) (UniProt P07550); assay: Adrenergic beta2 receptor (ADRB2) small molecule agonists, cell-based qHTS assay (AID 1963593);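 note: CHO cells stably overexpressing human ADRB2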
Method in brief: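 CHO cells stably over-expressing ADRB2 were plated overnight at 37C, then dosed with compounds plus a stimulation mix containing 100uM IBMX and 25uM Ro-20-1724 for 0.5hr at room temperature. cAMP was measured by HTRF competition, 1hr.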
% is set by controls: 0 for no effect and ±100 for the full control effect.

Muscarinic acetylcholine receptor M1 (Homo sapiens), sequence (P11229 whole entry, looked up): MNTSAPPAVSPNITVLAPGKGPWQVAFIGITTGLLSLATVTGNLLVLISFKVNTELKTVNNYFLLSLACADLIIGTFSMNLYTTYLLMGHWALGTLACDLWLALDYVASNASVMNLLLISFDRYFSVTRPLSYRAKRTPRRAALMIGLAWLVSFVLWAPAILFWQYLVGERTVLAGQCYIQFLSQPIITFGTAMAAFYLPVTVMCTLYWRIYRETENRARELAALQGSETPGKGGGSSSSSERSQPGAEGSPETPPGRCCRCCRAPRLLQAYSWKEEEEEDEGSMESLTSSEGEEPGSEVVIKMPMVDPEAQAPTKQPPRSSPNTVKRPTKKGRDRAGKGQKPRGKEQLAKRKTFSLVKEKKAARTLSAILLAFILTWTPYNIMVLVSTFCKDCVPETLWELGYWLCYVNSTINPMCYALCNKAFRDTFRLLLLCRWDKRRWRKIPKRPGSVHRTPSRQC
Beta-2 adrenergic receptor (Homo sapiens), sequence (P07550 whole entry, looked up): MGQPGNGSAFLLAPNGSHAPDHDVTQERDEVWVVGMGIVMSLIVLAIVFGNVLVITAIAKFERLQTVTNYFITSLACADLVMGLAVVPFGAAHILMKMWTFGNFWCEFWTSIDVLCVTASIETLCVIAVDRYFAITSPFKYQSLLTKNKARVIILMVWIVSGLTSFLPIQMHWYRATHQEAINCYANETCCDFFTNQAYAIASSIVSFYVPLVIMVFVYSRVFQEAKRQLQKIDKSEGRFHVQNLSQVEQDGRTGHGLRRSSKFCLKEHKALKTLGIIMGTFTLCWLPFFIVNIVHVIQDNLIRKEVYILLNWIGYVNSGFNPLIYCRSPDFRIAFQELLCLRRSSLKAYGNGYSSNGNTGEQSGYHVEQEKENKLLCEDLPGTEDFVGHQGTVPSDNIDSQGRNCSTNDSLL
Gonadotropin-releasing hormone receptor (Homo sapiens), sequence (P30968 whole entry, looked up): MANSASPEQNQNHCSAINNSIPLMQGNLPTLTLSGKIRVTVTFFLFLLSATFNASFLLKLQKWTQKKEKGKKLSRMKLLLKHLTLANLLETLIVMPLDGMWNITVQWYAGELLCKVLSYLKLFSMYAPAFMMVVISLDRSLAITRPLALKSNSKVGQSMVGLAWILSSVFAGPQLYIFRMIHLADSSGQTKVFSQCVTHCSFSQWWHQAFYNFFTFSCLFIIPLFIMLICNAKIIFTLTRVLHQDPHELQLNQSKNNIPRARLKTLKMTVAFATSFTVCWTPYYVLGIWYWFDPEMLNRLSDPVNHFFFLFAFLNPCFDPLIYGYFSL
D(2) dopamine receptor (Homo sapiens), sequence (P14416 whole entry, looked up): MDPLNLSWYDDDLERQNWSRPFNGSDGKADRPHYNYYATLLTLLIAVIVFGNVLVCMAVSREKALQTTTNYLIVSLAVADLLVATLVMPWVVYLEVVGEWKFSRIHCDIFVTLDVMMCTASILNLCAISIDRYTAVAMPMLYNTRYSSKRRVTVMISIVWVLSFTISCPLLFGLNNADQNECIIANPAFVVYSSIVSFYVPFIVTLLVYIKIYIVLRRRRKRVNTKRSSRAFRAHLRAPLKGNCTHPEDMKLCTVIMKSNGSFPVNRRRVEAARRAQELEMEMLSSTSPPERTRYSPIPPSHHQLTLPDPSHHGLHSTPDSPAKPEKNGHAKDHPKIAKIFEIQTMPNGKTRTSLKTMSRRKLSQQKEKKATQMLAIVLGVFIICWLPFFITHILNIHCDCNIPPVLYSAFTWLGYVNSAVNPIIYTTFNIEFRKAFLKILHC
5-hydroxytryptamine receptor 2A (Homo sapiens), sequence (P28223 whole entry, looked up): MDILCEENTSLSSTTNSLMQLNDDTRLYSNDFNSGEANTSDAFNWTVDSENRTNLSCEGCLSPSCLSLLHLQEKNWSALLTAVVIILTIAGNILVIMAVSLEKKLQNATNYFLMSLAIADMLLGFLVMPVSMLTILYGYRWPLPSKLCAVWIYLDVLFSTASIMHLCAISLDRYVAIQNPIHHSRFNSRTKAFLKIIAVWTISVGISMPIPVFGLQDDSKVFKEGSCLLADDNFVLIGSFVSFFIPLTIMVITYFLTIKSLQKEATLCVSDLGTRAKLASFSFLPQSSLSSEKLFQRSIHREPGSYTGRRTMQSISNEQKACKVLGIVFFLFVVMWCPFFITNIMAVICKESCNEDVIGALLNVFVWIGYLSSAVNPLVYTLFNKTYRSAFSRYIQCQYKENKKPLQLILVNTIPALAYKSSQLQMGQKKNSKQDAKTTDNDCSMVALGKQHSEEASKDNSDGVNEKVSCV

CCCC/C=C/C=C\C=O
inactive: Potency [1] | Potency [2] | Potency [3] | Potency [4] | Potency [5] | Potency [6] | Potency [7] | Potency [8] | Potency [9] | Potency [10] | Potency [11] | Potency [12] | Potency [13] | Potency [14]

C1CCOC1
inactive: Potency [1] | Potency [2] | Potency [3] | Potency [4] | Potency [5] | Potency [6] | Potency [15] | Potency [7] | Potency [8] | Potency [9] | Potency [10] | Potency [16] | Potency [11] | Potency [12] | Potency [13] | Potency [14]

CC(C)(C)c1ccc(OCC2CO2)cc1 (centres undefined)
inactive: Potency [1] | Potency [2] | Potency [3] | Potency [15] | Potency [8] | Potency [9] | Potency [10] | Potency [17] | Potency [12] | Potency [13] | Potency [14]

CCC(Cl)CC(Cl)C(Cl)C(Cl)C(Cl)C(C)Cl (centres undefined)
inactive: activity change, negative = cytotoxicity [1] 2.55% [at 19 µM] | activity change [2] -1.19% [at 11.8 µM, stronger effect = higher value] | activation [3] 0.622% [at 11.8 µM] | activity change, negative = cytotoxicity [5] -1.84% [at 13.5 µM] | activity change, negative = cytotoxicity [6] -14% [at 13.5 µM] | activity change, negative = cytotoxicity [15] -23.5% [at 13.5 µM] | activity, negative = inhibition [8] -18.7% [at 12.7 µM] | activation [9] -1.32% [at 15.9 µM] | activity, negative = inhibition [10] -3.76% [at 12.6 µM] | activation [16] -0.121% [at 15.8 µM] | activity change, negative = inhibition [17] 6.46% [at 18.9 µM] | activity change, negative = inhibition [12] -8.4% [at 19 µM] | activation [13] -1.17% [at 19 µM]

CCCCCCC[N+](CC)(CC)CCCCc1ccc(Cl)cc1
inactive: Potency [1] | Potency [2] | Potency [3] | Potency [6] | Potency [15] | Potency [8] | Potency [9] | Potency [16] | Potency [12] | Potency [14]

O=C(O)COc1nn(Cc2ccccc2)c2ccccc12
inactive: Potency [1] | Potency [2] | Potency [3] | Potency [4] | Potency [18] | Potency [5] | Potency [6] | Potency [15] | Potency [7] | Potency [8] | Potency [9] | Potency [10] | Potency [16] | Potency [12] | Potency [19] | Potency [13] | Potency [14]

CC(C)(c1ccc(Oc2ccc(N)cc2)cc1)c1ccc(Oc2ccc(N)cc2)cc1
active: Potency [1] 38.6 µM
inactive: Potency [2] | Potency [3] | Potency [18] | Potency [5] | Potency [6] | Potency [7] | Potency [8] | Potency [9] | Potency [10] | Potency [16] | Potency [11] | Potency [17] | Potency [12] | Potency [13] | Potency [14]

CC(C)(C)C1=CC(=O)C=C(C(C)(C)C)C1=O
inactive: Potency [1] | Potency [2] | Potency [3] | Potency [5] | Potency [6] | Potency [15] | Potency [8] | Potency [9] | Potency [10] | Potency [16] | Potency [11] | Potency [17] | Potency [12] | Potency [13] | Potency [14]

Cc1ccccc1S
inactive: Potency [1] | Potency [2] | Potency [5] | Potency [6] | Potency [15] | Potency [8] | Potency [9] | Potency [10] | Potency [16] | Potency [11] | Potency [17] | Potency [12] | Potency [13] | Potency [14]

CCCC1CCOC(C)S1 (centres undefined)
inactive: Potency [1] | Potency [2] | Potency [3] | Potency [6] | Potency [15] | Potency [8] | Potency [9] | Potency [16] | Potency [11] | Potency [17] | Potency [12] | Potency [13]

O=Cc1ccc(O)c(O)c1O
inactive: Potency [1] | Potency [2] | Potency [3] | Potency [4] | Potency [18] | Potency [5] | Potency [6] | Potency [15] | Potency [7] | Potency [8] | Potency [9] | Potency [10] | Potency [16] | Potency [17] | Potency [12] | Potency [13] | Potency [14]

O=[N+]([O-])c1ccc(O)cc1C(F)(F)F
active: Potency [1] 30.6 µM
inactive: Potency [2] | Potency [18] | Potency [6] | Potency [15] | Potency [8] | Potency [9] | Potency [10] | Potency [16] | Potency [17] | Potency [12] | Potency [13] | Potency [14]

COC(=O)/C=C/C(C)=C\C=C\C(C)=C\C=C\C=C(C)\C=C\C=C(C)\C=C\C(=O)O
inactive: Potency [1] | Potency [2] | Potency [3] | Potency [4] | Potency [18] | Potency [5] | Potency [6] | Potency [15] | Potency [9] | Potency [16] | Potency [11] | Potency [12] | Potency [13] | Potency [14]

CCC(C)O (centres undefined)
inactive: Potency [1] | Potency [2] | Potency [3] | Potency [4] | Potency [18] | Potency [5] | Potency [6] | Potency [15] | Potency [7] | Potency [8] | Potency [9] | Potency [10] | Potency [11] | Potency [13]

CC(C)(C)C1CCC(CC2=C(O)c3ccccc3C(=O)C2=O)CC1 (centres undefined)
active: Potency [1] 29.8 µM
inactive: Potency [2] | Potency [3] | Potency [4] | Potency [18] | Potency [5] | Potency [6] | Potency [15] | Potency [8] | Potency [9] | Potency [10] | Potency [16] | Potency [17] | Potency [12] | Potency [13] | Potency [14]

CC(C)CCCCCCN
inactive: Potency [1] | Potency [2] | Potency [3] | Potency [4] | Potency [18] | Potency [5] | Potency [6] | Potency [15] | Potency [7] | Potency [9] | Potency [16] | Potency [11] | Potency [17] | Potency [13] | Potency [14]

O=C(O)Cc1ccc(Cl)cc1Cl
inactive: Potency [1] | Potency [2] | Potency [3] | Potency [18] | Potency [6] | Potency [15] | Potency [7] | Potency [8] | Potency [9] | Potency [10] | Potency [16] | Potency [11] | Potency [17] | Potency [12] | Potency [19] | Potency [13] | Potency [14]
